Wnt act – activates Wnt/beta-catenin signaling in a reporter cell assay | activator, plate reader | activation, % at 9.35 µM | 300,000 compounds, 1.2% hits | AID 743398; in the data active means activation above about 30%, passing the limit was not always enough; inconclusive means no clear call, values can overlap the other calls;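 further: 0% = neutral control wells and 100% = positive control wells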
FXN GAA850 act – activators of GAA850 frataxin (FXN) promoter; HEK293 lucGAA850 FXN promoter luciferase reporter, 24 h; percent of 10 µM SAHA response; 360,000 compounds, 0.56% hits; activation, % at 6 µM;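 active means activation above the average of all compounds screened plus 3 SD, cutoff fixed separately per campaign, cut at about 7.5% in these data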;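 further: 0% = DMSO wells and 100% = 10 µM SAHA wells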
C2C12 statin – suppression of simvastatin myotoxicity | C2C12 myotubes + simvastatin, ATP luminescence, 48 h; scaled: DMSO 0, geranylgeraniol control 100 | rescue of ATP level, % at 7.49 µM | 330,000 compounds, 0.78% hits | AID 602340;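 active means mean ATP rescue above about 67%, or every replicate alone reaching that limit, limit read from the data, passing the limit was not always enough; inconclusive means no clear call, values can overlap the other calls; inactive means mean under the limit and some replicate under it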;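 further: myotubes were challenged with 10 µM simvastatin during compound exposure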
MITF TRPM1 HTS – MITF TRPM1 promoter activation in melanoma cells; SK-MEL-5 TRPM1-promoter luciferase, 24 h; % of positive control, neutral wells = 0; 300,000 compounds, 0.75% hits; activation, % at 12.5 µM;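 active means mean activation of at least 80% with every replicate also reaching 80%; inconclusive means mean reaches 80% but some replicate falls short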;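 further: 0% = neutral control wells and 100% = parthenolide positive control wells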
esBAF inh – SWI/SNF esBAF complex inhibition | mouse ES cells, Bmi1-luciferase knock-in reporter, 24 h; 100% = twice the neutral-well signal | reporter increase, % at 12.5 µM | 350,000 compounds, 2% hits | AID 602393; in the data active means activation above about 40%; inconclusive means no clear call, values can overlap the other calls;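 further: 0% = median of the plate's neutral control wells and 100% = double that signal; a rise in the Bmi1 reporter signal indicates esBAF inhibition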
* marks the source's active call; other numbers are inactive results; ? = inconclusive; · = no result given. A selection: hits, their analogues and other compounds. The true share with any hit is near 3.3%.

SMILES	Wnt act	FXN GAA850 act	C2C12 statin	MITF TRPM1 HTS	esBAF inh
C[C@@H]1CN([C@@H](C)CO)C(=O)c2cc(NS(=O)(=O)c3ccccc3)ccc2O[C@@H](C)CCCCO[C@@H]1CN(C)C(=O)c1ccncc1	·	·	·	·	-2
CCCOc1ccc(C(=O)NCC2OCCc3ccccc32)cc1OC (configuration not stated)	·	3	·	-3	·
COc1cc(/C=N/NC(=O)c2cccs2)ccc1O	4	3	5	4	9
CC(=O)c1cccc(Nc2nc(-c3cccnc3)cs2)c1	17	5	-6	·	54*
CN(C)c1ccc(/C=N/c2cc(-c3ccccc3)nn2-c2ccccc2)cc1	21	7	9	·	62*
Cc1ccc(CNC(=O)c2cc(-c3ccccc3)nn2Cc2cc(C)no2)cc1	1	1	10	125*	?
Cc1ccc(C(=O)Nc2nnc(COCCO)s2)cc1	0	5	-4	·	50*
Cc1ccccc1-c1nc(-c2ccc(NC(=O)c3cccs3)cc2)no1	17	2	·	32	51*
CC(C)C(=O)Nc1ccc(C(=O)c2ccccc2)cc1	29	4	-15	50	67*
CNC[C@H]1Oc2cc(C#Cc3ccccn3)ccc2S(=O)(=O)N([C@@H](C)CO)C[C@@H]1C	·	·	7	·	-4
C[C@@H]1CN([C@H](C)CO)S(=O)(=O)c2ccc(Br)cc2O[C@@H]1CN(C)Cc1ccccc1	·	·	-6	·	0
COc1ccc(C(CNC(=O)c2ccc(C)o2)N2CCOCC2)cc1 (configuration not stated)	-4	0	-3	-5	1
Cn1nnc(NC(=O)C(c2ccccc2)c2ccccc2)n1	40*	-2	-1	-10	-2
O=C(C=Cc1ccccc1)Nc1ccccc1	14	4	-20	34	4
COc1ccccc1-c1cnc2c(c1)C(=O)N([C@@H](C)CO)C[C@H](C)[C@@H](CN(C)Cc1cccnc1)O2	·	·	-9	·	-3
CN1[C@@H]2Cn3c(ccc(-c4ccccc4)c3=O)[C@H]1[C@@H](C(=O)NCC1CCCCC1)[C@@H]2CO	·	·	3	·	-2
CC(c1ccco1)N(C(=O)COc1ccc(Cl)cc1)c1ccccn1 (configuration not stated)	·	3	2	34	72*
Cc1noc(C)c1NC(=O)Nc1ccc2c(c1)C(=O)N([C@@H](C)CO)C[C@H](C)[C@H](CN(C)C)OCCCC[C@@H](C)O2	·	·	-15	·	1
O=C(NCC[C@@H]1CC[C@@H](NS(=O)(=O)c2ccc(F)cc2)[C@@H](CO)O1)Nc1ccc(F)cc1	·	·	1	·	13
Oc1oc(-c2ccc(Br)cc2)nc1/C=N/c1ccccn1	37*	3	·	49	·
Clc1ccc(Sc2cnc3ccccc3n2)cc1	11	5	·	?	45*
COc1ccc(C(=O)NC(C(=O)NCc2ccccn2)C(C)C)cc1 (configuration not stated)	-7	-1	136*	-8	2
Cc1ccc(C)c(OCC(=O)Nc2cccc(C(=O)O)c2)c1C	37*	6	-59	·	?
O=C(CC1CCCC1)Nc1ccc2c(c1)CCC2	4	3	-12	43	84*
C=CCn1c(-c2csc(-c3ccccc3)n2)n[nH]c1=S	1	4	77*	5	6
SMILES	Wnt act	FXN GAA850 act	C2C12 statin	MITF TRPM1 HTS	esBAF inh
COc1ccc(S(=O)(=O)N(C(C)=O)c2ccc3oc(=O)sc3c2)cc1	-4	2	87*	-13	-3
O=C(C[C@@H]1CC[C@@H]2[C@H](COC[C@@H](O)CN2C(=O)c2cnccn2)O1)NCc1ccc(F)cc1	·	·	-8	·	5
CO[C@@H]1CN(C)C(=O)c2ccc(NC(=O)c3nc4ccccc4s3)cc2OC[C@@H](C)N(Cc2ccccc2)C[C@H]1C	·	·	11	·	29
Cc1cc(C(=O)OCC(=O)Nc2c(F)cccc2F)c(C)n1-c1ccccc1	14	1	1	28	48*
CC(c1ccco1)N(C(=O)C12CC3CC(CC(C3)C1)C2)c1ccccn1 (configuration not stated)	·	2	-2	10	-2
C[C@H](O)C#Cc1cnc2c(c1)C(=O)N([C@@H](C)CO)C[C@H](C)[C@H](CN(C)C(=O)CC1CC1)O2	·	·	9	·	1
CC(=O)N1[C@@H]2Cn3c(ccc(C4=CCCCC4)c3=O)[C@H]1[C@@H](C(=O)NC1CCCC1)[C@@H]2CO	·	·	9	·	0
C[C@@H]1CN([C@@H](C)CO)S(=O)(=O)c2ccc(/C=C/c3ccccc3)cc2O[C@H]1CN(C)C(=O)NC1CCCC1	·	·	-23	·	15
O=C(CSc1nc(-c2ccccc2)c(-c2ccccc2)o1)Nc1nncs1	·	-1	102*	-7	-2
Cc1cc(=O)oc2cc(NC(=O)CCOc3ccccc3)ccc12	5	3	-14	53	16
CN1CCN(C(=O)C[C@@H]2CC[C@H]3[C@H](COc4ccc(NC(=O)c5cscn5)cc4C(=O)N3C)O2)CC1	·	·	1	·	0
Cc1cc(C(=O)Nc2ccccc2)oc1C	·	1	·	113*	·
O=C(Nc1ccc(F)cc1F)c1ccc2c(=O)n3c(nc2c1)CCC3	24	3	-8	46	-8
O=C(/C=C/c1nc2ccccc2s1)N1CCCCCC1	10	6	-1	100*	32
O=C(Nc1ccccc1F)N[C@@H]1CC[C@H](CCNC(=O)C2CCCC2)O[C@H]1CO	·	·	-2	·	6
CCN(C(=O)c1cc2c(=O)n3cccc(C)c3nc2s1)C1CCCCC1	-2	3	-15	24	67*
O=C(CN1C(=O)NC2(CCCCCC2)C1=O)c1ccc2c(c1)OCCO2	67*	5	·	·	37
Clc1cccc(-c2cc3nc4c(c(N5CCN(c6cnccn6)CC5)n3n2)CCCC4)c1	3	-1	-17	47	47*
N#Cc1cc2cc3c(cc2nc1SCC(=O)N1CCCC1)OCCO3	·	5	-2	87*	22
Nc1nc(Cl)cc(-c2ccccc2)n1	1	4	·	-11	·
COc1ccc(NC(=O)N(C)C[C@@H]2Oc3ccc(NC(=O)C4CCCCC4)cc3C(=O)N([C@H](C)CO)C[C@@H]2C)cc1	·	·	-21	·	0
COc1ccc(C(=O)c2cc3cccc(OC)c3o2)cc1	10	4	-9	52	60*
Cc1ccccc1-c1nnc(SCc2ccccc2)o1	·	1	7	·	63*
Cc1nc(N)sc1N=Nc1ccc(Br)cc1	·	6	-17	·	75*
Cc1ccc(SCCNC(=O)c2ccccc2F)cc1	0	-1	-1	7	7
CC1=C(C(=O)OCc2ccccc2)C(c2ccc(Br)cc2)NC(=O)N1CCCCCC(=O)O (configuration not stated)	46*	5	14	63	90*
O=C(/C=C/Nc1ccc(F)c(F)c1)c1ccc(Br)cc1	12	5	·	66	·
CCOC(=O)c1cc(-c2ccccc2)sc1N	·	5	·	61	·
CSCCC(NC(=O)OC(C)(C)C)C(=O)Oc1ccc2c(=O)c(-c3ccc4c(c3)OCCO4)coc2c1 (configuration not stated)	37*	1	1	·	-5
O=C(O)c1ccc(NC(=O)c2cccc(NC(=O)c3cccs3)c2)cc1	·	0	1	8	-5

Screening results: PubChem, several laboratories
